The text below walks through data of PubChem BioAssay (NCATS).

Records with an inconclusive call do not appear. Values without a mark were called inactive. Activity calls are given as the source filed them. The call rests on the fitted dose curve; in most records, active means well fitted inhibition curve with a large enough effect; inconclusive means small, poorly fitted or top-dose-only effect; inactive means flat fitted curve, though single readings scatter.
On the % scale 0 is the no-effect control and ±100 the full control effect.

The experiment can be described thus: P-glycoprotein substrates identified in KB-8-5-11 adenocarcinoma cell line, qHTS therapeutic library screen (AID 1346987). Further: nearly all actives have a fitted effect of over 65% in size. To be noted: KB-8-5-11 (P-gp overexpressing) viability, CellTiter-Glo, 72 h; series mostly up to 44.5 µM; activity change, negative = cytotoxicity: at the top concentration. Put shortly: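 Compounds are pinned in dose-response onto KB-8-5-11 cells (500 cells/well, colchicine-free medium) and left 72 h at 37 degree C. CellTiter-Glo luminescence then yields AC50 values.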
(In qHTS, concentration-response curves come from the screen itself.)
Take `C=C(CO)C12OC1C1(C)C(=CC2=O)C(O)C(O)CC1C` (stereo not given): the “activity change, negative = cytotoxicity” value was 0.27%. Turning to `CC1(C)CC[C@]2(C(=O)O)CC[C@]3(C)C(=CCC4[C@@]5(C)CC[C@H](O[C@@H]6O[C@H](CO)[C@@H](O)[C@H](O)[C@H]6O[C@@H]6O[C@H](CO)[C@@H](O)[C@H](O)[C@H]6O)[C@@](C)(CO)C5CC[C@]43C)[C@@H]2C1` (stereo not given in full), the “outcome” value is “inactive [at 17.3 µM]”.

With `CCC(COC)n1nnc2c(Nc3ccc(OC)cc3C)nc(C)cc21` (stereo not given), the “activity change, negative = cytotoxicity” value is -17.4%. Same read-out and setting: the same measure for `CC1CCC2(C(=O)O)CCC3(C)C(=CCC4C5(C)CCC(O)C(C)(CO)C5CCC43C)C2C1(C)O` (stereo not given): -2.05% [at 17.3 µM]. Still for that read-out and setting: in the case of `CC1(C)CCC2(C(=O)OC3OC(CO)C(O)C(O)C3O)CCC3(C)C(=CCC4C5(C)CCC(O)C(C)(C(=O)O)C5CCC43C)C2C1O` (stereo not given) it was 1.24% [at 17.3 µM].
